Among all 1,800 compounds or so, about 710 (39%) were called active. About 28% were inconclusive and are not listed. Not all results are given here. Entries with a potency or affinity are not part of this list. A number with no mark means an inactive call.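 Rule for the calls: active = luciferase signal rise whose fitted curve crosses a set activity limit at or below the top valid tested dose; inconclusive = flat fit with 30 to 70% rise, or poor fit; inactive = signal falling, flat within 30%, or crossing above top dose.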
Experiment: luciferase activators in glycosylation-insensitive reporter cells, dose response, counter-screen for N-linked glycosylation inhibitor project, D54 LucT cells, luminescence, cherry pick (AID 624404);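 note: 0% = median neutral control signal and 100% = twice that signal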
Settings: D54 LucT luciferase reporter counterscreen, 24 h; series mostly up to 19.5 µM; activity increase (luciferase signal): at the top concentration

Structure (SMILES)	activity increase (luciferase signal) [%]
CCN1/C(=C/c2ccc3ccccc3[n+]2CC)C=Cc2ccccc21	-66.4
CCCCCCCCCCn1c2c(c(=N)c3c1CCC3)CCC2	-66.6
COc1ccc2cc(C)c3nnc(SCC(=O)Nc4nc(-c5ccc(F)cc5)cs4)n3c2c1	-2.8
COCCN(C(=O)CCl)C(C(=O)NC1CCCCC1)c1ccccc1C (stereo not drawn)	-53.2
COc1ccc(C(C)(O)c2nc(-c3ccc(F)cc3OC)cs2)cc1 (stereo not drawn)	35.5
Nc1cccc2c1C(=O)N(C(=O)/C=C/c1ccc(F)cc1)C2=O	26.8
CC(=O)Cn1ncc(Br)c(Br)c1=O	67.2
Cn1c(Cl)cnc1C1CC(=O)c2cc(Cl)ccc2O1 (stereo not drawn)	-14.5
O=C(Nc1ccc(-c2nc3cc(NC(=O)c4cccs4)ccc3o2)cc1)c1cccs1	-4.38
Cc1c(C(=O)Nc2ccc3oc(-c4cccnc4)nc3c2)oc2ccccc12	-6.21
O=C(N/N=C\C=C\c1ccc([N+](=O)[O-])o1)c1cccs1	46.4
O=C(Nc1ccc(N2CCCC2)c(Cl)c1)c1ccc([N+](=O)[O-])o1	27.7
O=C(NCc1ccccc1)C(=O)NCC1COc2ccccc2O1 (stereo not drawn)	61.5
CN=c1sc(C(=O)Nc2cccc(Cl)c2)cc(=O)n1C	16
O=C(CN1C(=O)/C(=C\c2ccc(F)cc2)Oc2ccccc21)N1CCN(c2ccccn2)CC1	14.4
O=C1CCCC2=C1C(c1ccc(Cl)cc1)n1c(s/c(=C\c3ccc4ccncc4c3)c1=O)=N2 (stereo not drawn)	-24.9
COc1cccc(-n2c(SCC(=O)NC3CCCCC3)nc3n[nH]c(C)c3c2=N)c1	4.88
COc1ccc(C(=O)/C=C\c2ccc(NC(=O)c3cccs3)cc2)cc1	35.6
O=C1CCCN1CCCNc1nc(NCc2ccccc2)nc2ccsc12	28.6
Cc1ccsc1CNc1ncnc2ccc(-c3c(C)noc3C)cc12	-1.47
COc1ccc(C(=O)c2cc([N+](=O)[O-])ccc2N2CCN(C)CC2)cc1	-3.34
COc1cc(/C=C/C(=O)c2ccc3c(c2)OCCO3)cc(OC)c1OC	-9.8
CN(C)c1ccc(/C=C/C(=O)c2ccc(C(C)(C)C)cc2)cc1[N+](=O)[O-]	13
CCOc1cc(/C=C/C(=O)c2ccc3c(c2)OCCO3)ccc1OCC(=O)N(C)C	31.7
COC(=O)C(=Cc1ccc(-c2ccsc2C(=O)OC)o1)C(=O)OC	47
O=c1c2ccccc2sc2c(CO)ccc(NCCN3CCCCC3)c12	11.3
Cc1ccc2cc3c(N)c4c(C)ccc(C)c4nc3nc2c1	29.4

Structure (SMILES)	activity increase (luciferase signal) [%]
CC1=Nc2cc(C(=O)NCC3CCCO3)ccc2Sc2ccc(Br)cc21 (stereo not drawn)	6.05
CCC1=Nc2cc(C(=O)NCc3ccco3)ccc2Sc2ccc(Cl)cc21	-3.98
O=C(/C=C/c1ccc([N+](=O)[O-])cc1)/C=C/c1ccco1	6.1
CC(NC(=O)c1cccc2ccccc12)c1ccc2c(c1)CCCC2 (stereo not drawn)	22.9
COc1cc2cc(/C=C/C(=O)c3ccco3)c(Cl)nc2cc1OC	-17.6
O=C(Oc1c(Cl)cc(Cl)c2cccnc12)c1ccco1	-31.1
CCOc1ccc2[nH]c(=O)c(CN(Cc3ccc(F)cc3)C(=O)c3ccco3)cc2c1	28.1
CN(C)c1ccc(CNC(=O)C2(C)Cc3c(-c4ccc5c(c4)OCO5)ccnc3O2)cc1 (stereo not drawn)	37
CC1=C([N+](=O)[O-])C(c2ccccc2)C2=C(N1)c1ccccc1C2=O (stereo not drawn)	10.1
CCCCCCCCn1c2c(c(=N)c3c1CCC3)CCCC2	-57.8
COc1cc(/C=N\NC(=O)c2sc(N)nc2C)cc(OC)c1OC	15.9
C#CC[N+](C)(C)CCCCCCCCCCCC	37.5
CCc1ccc(Nc2n[n+](-c3ccccc3)c(-c3ccc(N(CC)CC)cc3)s2)cc1	-3.22
CN(Cc1ccc(Cl)s1)C(=O)CCl	1.46
COC(=O)CNC(c1ccccc1)c1cc(Br)ccc1NC(=O)CCN1CCOCC1 (stereo not drawn)	8.3
NS(=O)(=O)c1cc(C(=O)NCCOc2ccccc2)c(Cl)cc1Cl	43.3
COc1cc(/C=C/C(=O)c2ccc(Cl)s2)cc(OC)c1O	3.5
COc1ccc(C=CC(=O)c2ccc(OC)c(OC)c2O)cc1OC	14.6
COc1ccc(/C=C/C(=O)c2ccc3c4c(cccc24)CC3)cc1	8.97
COc1ccc(OC(=O)N2C/C(=C/c3ccccc3)C(=O)/C(=C\c3ccccc3)C2)cc1	-32.7
O=CC1=C(c2ccccc2)Oc2ccccc2O1	-21
Nc1nonc1-c1nc2ccccc2n1Cc1ccccc1	30
Cc1noc2ncnc(Sc3ccc(Br)cc3)c12	15.6
COc1ccc(C=CC(=O)c2c(OC)cc(OC)c(OC)c2O)cc1	-20.6
COc1cc(O)c(C(=O)/C=C/c2ccccc2)c(OC)c1	49
CCOC(=O)C(=Cc1ccc(-c2ccsc2C(=O)OC)o1)C(=O)OCC	24.1

Source: PubChem BioAssay AID624404 (Broad Institute, 2012)
